Assay results: paper PMC5540273 (PLoS ONE, 2017)

Key:
Details in all cases: concentration: 1 μM, replicates: in singlicate; n = 1
PRKCE = system: PRKCE
PRKCH = system: PRKCH
PRKCI = system: PRKCI
PRKCQ = system: PRKCQ
PRKD1 = system: PRKD1
PRKD2 = system: PRKD2
PRKD3 = system: PRKD3
PRKG1 = system: PRKG1
PRKG2 = system: PRKG2
PRKR = system: T1, PRKR
T1 construct: gene EIF2AK2
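Further: KINOMEscan kinase panel screen.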

Structure (SMILES)	%Inh (PRKCE) [%]	%Inh (PRKCH) [%]	%Inh (PRKCI) [%]	%Inh (PRKCQ) [%]	%Inh (PRKD1) [%]	%Inh (PRKD2) [%]	%Inh (PRKD3) [%]	%Inh (PRKG1) [%]	%Inh (PRKG2) [%]	%Inh (PRKR) [%]
COc1cccc(C2=C(N(C)c3ccccc3)C(=O)NC2=O)c1 [SB-334865]	25	5	7	0	6	0	10	0	0	0
CCC(=O)c1c(-c2ccccc2)c2cc(Cl)ccc2c(=O)n1Cc1cc(S(C)(=O)=O)n(CC(F)F)n1	0	6	0	8	0	0	0	0	0	0
COc1ccc(-c2cc3c(C)nc(N)nc3n([C@H]3CC[C@H](O)CC3)c2=O)cn1	36	0	0	0	3	0	0	0	0	0
CCS(=O)(=O)c1ccc(OC)c(Nc2ncc(-c3ccc(F)cc3)o2)c1.Cl [GW591947]	0	18	11	0	0	0	0	45	0	0
COc1cc2ncn(-c3cc(OCc4ccncc4Br)c(C(N)=O)s3)c2cc1OC [GW854278]	7	0	13	22	0	11	0	0	0	0
Cl.NS(=O)(=O)c1cccc(Nc2cc(-c3ccc(F)cc3)n[nH]2)c1 [GW824645]	12	0	0	0	0	5	0	0	0	0
COc1cc2nccc(Nc3cccc(Oc4ccccc4)c3)c2cc1OC.Cl [GW284543]	0	0	18	1	0	0	31	3	0	0
CCCNC(=O)Nc1ccc(Oc2ncnc3ccn(C)c23)cc1	3	13	0	22	0	0	0	0	0	0
FC(F)(F)c1ccc(-c2ncn(CCCN3CCOCC3)c2-c2ccncc2)cc1 [SB-217780]	35	0	19	30	0	0	0	29	25	0
Nc1nc(N)c2nc(-c3ccccc3)[nH]c2n1 [SKF-12778]	4	0	36	40	40	9	0	12	0	0
C[C@@H]1CC[C@H](C(=O)NC2CCCCC2)CN1c1cc(-c2ccc3c(N)n[nH]c3c2)nc(N)n1 [GSK2291363]	14	34	37	34	0	12	26	17	0	14
O=C(Nc1n[nH]c2nc(-c3ccccc3)c(Br)cc12)C1CC1 [SB-708998]	0	15	26	0	0	0	17	14	0	0
Cc1ccc(Oc2ccc(Nc3ncnc4cc[nH]c34)cc2C)cn1	0	27	7	9	0	2	8	0	23	8
COc1ccc(Nc2nccc(N3CCC(NS(=O)(=O)c4ccc(NC(C)=O)cc4)C3)n2)cc1 (centres unmarked) [GSK1379729]	22	22	22	10	25	0	41	12	0	0
Cc1nn2c(=O)cc(N3CCOCC3)nc2n1Cc1cccc(Cl)c1Cl [GSK2342769]	0	21	5	19	20	0	16	0	0	0
COc1cc2ncn(-c3cc(OCc4ccncc4)c(C(N)=O)s3)c2cc1OC [GSK336313]	1	0	0	0	47	3	15	0	0	0
Nc1ncnc2c1ncn2-c1cccc2ccccc12 [SKF-97184]	5	5	22	0	0	0	0	0	0	0
O=C(Nc1n[nH]c2nc(-c3ccccc3)c(Cl)cc12)C1CC1 [SB-734909]	10	0	0	0	0	35	5	6	20	0

Structure (SMILES)	%Inh (PRKCE) [%]	%Inh (PRKCH) [%]	%Inh (PRKCI) [%]	%Inh (PRKCQ) [%]	%Inh (PRKD1) [%]	%Inh (PRKD2) [%]	%Inh (PRKD3) [%]	%Inh (PRKG1) [%]	%Inh (PRKG2) [%]	%Inh (PRKR) [%]
COc1ccc(-c2cc3c(C)nc(N)nc3n([C@H]3CC[C@H](OCCO)CC3)c2=O)cn1	14	0	18	0	2	0	9	0	0	0
COc1cc2ncn(-c3cc(OCCCc4ccccc4)c(C(N)=O)s3)c2cc1OC [GSK205189]	0	0	13	19	0	23	0	0	0	0
CCn1c(-c2ccoc2)nc2cnccc21 [SB-733887]	7	0	9	0	2	0	27	0	0	0
Cc1nnc(-c2ccc3ncn(-c4ccc(S(C)=O)cc4)c3c2)o1 (centres unmarked)	3	4	0	3	0	35	0	0	13	0
O=C1NC(=O)C(c2ccccc2)=C1Nc1cccc(O)c1 [SB-390534]	17	0	9	0	0	3	0	8	2	100
O=c1cc(N2CCOCC2)nc2n(Cc3ccc(F)c(Cl)c3)ccn12 [GSK2297099]	0	12	0	26	0	0	12	0	0	15
Cc1nnc(-c2ccc(C)c(-c3ccc(C(=O)O)cc3)c2)o1 [GW608005]	0	0	0	5	0	0	19	0	0	0
COc1cc(Nc2nccc(N3CCC(NC(=O)C4COc5ccccc5O4)C3)n2)cc(OC)c1OC (centres unmarked) [GSK1379761]	3	4	0	0	0	10	0	0	3	13
O=C(Nc1n[nH]c2cc(-c3ccccc3F)ccc12)C1CC1 [SB-733371]	21	0	0	0	0	0	0	0	0	0
CCCC(=O)Nc1n[nH]c2ncc(-c3cccc4ccccc34)cc12 [SB-642057]	16	16	15	0	0	14	0	7	0	29
COc1cccc(-n2cnc3c(N)ncnc32)c1 [SKF-97416]	33	0	25	1	0	0	0	19	14	13
OCCCNc1nccc(-c2c(-c3cccc(C(F)(F)F)c3)nn3cc(C(F)(F)F)ccc23)n1 [GW630813]	7	10	0	0	22	10	0	0	0	8
CN1C(=O)C(Nc2cc(Cl)c(O)c(Cl)c2)=C(c2ccc(Cl)cc2)C1=O [SB-404321]	0	0	3	0	54	0	0	0	0	4
COc1cc2ncn(-c3cc(OCc4ccc(S(C)(=O)=O)cc4)c(C(N)=O)s3)c2cc1OC [GW869979]	20	0	12	0	0	0	18	0	0	0
CCc1ccc(-c2ccc3c(c2)-c2nn(C)cc2S(=O)(=O)N3C)cc1	0	0	18	10	0	13	0	0	0	0
COC(=O)c1c(-c2ccccc2)c2cc(Br)ccc2c(=O)n1Cc1ccc(S(C)(=O)=O)cc1	1	4	0	37	0	0	0	0	8	0
COc1ccc(CNC(=O)NC2CCN(c3ccnc(Nc4ccc(F)cc4)n3)C2)cc1 (centres unmarked) [GSK1379706]	27	12	0	15	0	14	15	0	20	15
